# Compounds with a hit are over-represented: about 12% of the library has one in this group of screens.
# USP8 inh = human USP8 deubiquitinase inhibition | inhibition, % at 20 µM | P40818 | AID 1645853 | 47,000 tested, 4.2% active | purified USP8, Ub-rhodamine cleavage fluorescence, 30 min
# Target sequence (P40818 whole entry, looked up): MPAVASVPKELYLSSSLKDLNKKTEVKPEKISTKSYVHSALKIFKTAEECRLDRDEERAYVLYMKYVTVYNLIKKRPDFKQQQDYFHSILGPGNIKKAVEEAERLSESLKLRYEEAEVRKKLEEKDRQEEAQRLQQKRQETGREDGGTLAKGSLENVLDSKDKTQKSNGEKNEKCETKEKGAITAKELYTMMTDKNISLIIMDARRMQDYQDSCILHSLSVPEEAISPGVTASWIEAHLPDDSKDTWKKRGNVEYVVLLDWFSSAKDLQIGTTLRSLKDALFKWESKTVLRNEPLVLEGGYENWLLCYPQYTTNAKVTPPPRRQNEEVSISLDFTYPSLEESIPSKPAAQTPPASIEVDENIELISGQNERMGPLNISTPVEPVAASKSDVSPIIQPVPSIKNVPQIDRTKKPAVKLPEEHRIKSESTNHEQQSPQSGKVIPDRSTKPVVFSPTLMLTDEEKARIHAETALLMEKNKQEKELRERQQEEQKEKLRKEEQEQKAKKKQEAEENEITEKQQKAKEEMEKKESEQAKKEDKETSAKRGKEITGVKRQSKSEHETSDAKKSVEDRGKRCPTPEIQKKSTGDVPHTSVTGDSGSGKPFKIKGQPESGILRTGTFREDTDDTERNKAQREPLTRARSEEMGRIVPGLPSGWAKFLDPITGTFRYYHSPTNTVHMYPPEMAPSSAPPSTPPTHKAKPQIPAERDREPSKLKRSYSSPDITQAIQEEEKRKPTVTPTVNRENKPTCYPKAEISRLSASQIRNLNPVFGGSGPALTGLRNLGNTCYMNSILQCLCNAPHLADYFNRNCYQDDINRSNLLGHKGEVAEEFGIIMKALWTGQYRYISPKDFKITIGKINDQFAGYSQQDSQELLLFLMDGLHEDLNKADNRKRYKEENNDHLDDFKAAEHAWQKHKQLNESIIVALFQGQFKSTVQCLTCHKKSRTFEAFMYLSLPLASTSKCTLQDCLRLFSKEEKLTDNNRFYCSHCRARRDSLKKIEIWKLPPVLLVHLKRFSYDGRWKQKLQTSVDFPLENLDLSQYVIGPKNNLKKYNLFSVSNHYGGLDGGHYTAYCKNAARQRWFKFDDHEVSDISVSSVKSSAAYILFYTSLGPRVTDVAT
# USP30 block = inhibitors of human USP30 deubiquitinase; 47,000 tested, 5.3% active; Q70CQ3; AID 1645860; purified USP30, Ub-rhodamine cleavage fluorescence; inhibition, % at 25 µM
# USP17 inh = inhibitors of human USP17 deubiquitinase; purified USP17, Ub-rhodamine cleavage fluorescence, 3 h; inhibition, % at 50 µM; 47,000 tested, 6.5% active; AID 1645855
# A number is an active result; . = inactive; / = not tested or not shown. Rule as the data show it: active = inhibition above about 30%; inactive = the rest.
SMILES,USP8 inh,USP30 block,USP17 inh
Cn1nc(C2CC2)cc1C(=O)N1CCC[C@]2(CCC(=O)N2)[C@H]1c1ccc(F)cc1,.,.,.
O=C(Cc1ccc(F)cc1)Nc1ccc(N2CCOCC2)cc1,.,.,.
c1ccc(CNc2nn3c(-c4cccnc4)cnc3s2)cc1,.,40.3,31.7
Cc1nn2c(NCC3CCCO3)c3c(nc2c1-c1ccccc1)CCC3 (stereo unspecified),.,.,.
COCC(=O)N1CCN2C[C@H]1C(=O)NC[C@H]1O[C@@H](CC(=O)N[C@H]3C[C@@H](C2=O)N(Cc2ccc(Cl)c(F)c2)C3)[C@H](O)[C@@H]1O,.,.,.
Nc1c(-c2nc(-c3ccccc3)cs2)nnn1-c1ccccc1,.,/,.
O=C1Nc2ccccc2C2(CCN(S(=O)(=O)c3ccc(F)cc3)CC2)O1,.,.,.
CN(C)S(=O)(=O)c1ccc(C(=O)Nc2c(C#N)oc3ccccc23)cc1,.,.,51
O=C(c1noc2ccc(S(=O)(=O)Nc3cccc(F)c3)cc12)N1CCCCC1,.,.,.
COc1ccc2cc(C(C)C(=O)NCc3ccc(CS(N)(=O)=O)cc3)ccc2c1 (stereo unspecified),.,.,.
CCOc1cccc(CNC(=O)c2cnc(-c3ccccc3)nc2-c2ccncc2)c1,.,.,.
Cc1ccc(CNC(=O)c2cccc(N3C(=O)N4CCc5c([nH]c6ccccc56)[C@@]4(C)C3=O)c2)cc1,.,.,63.7
COc1cccc(CNC(=O)[C@H](C)N2C(=O)N3CCc4c([nH]c5ccc(OC)cc45)[C@@]3(C)C2=O)c1,.,.,.
Cc1nc(SCC(=O)NC2CCCCC2)c2oc3ccccc3c2n1,.,/,.
Cc1ccc(-c2ccc(N3CCC(C(=O)N4CCC(N5CCCCC5)CC4)CC3)nn2)cc1,.,.,.
CCN(CC(=O)Nc1cc(C)on1)c1cccc2ccccc12,90.4,.,87.7
COC(=O)[C@H](Cc1ccc(O)cc1)NC(=O)c1ccc(Cl)cc1,.,.,.
COc1ccc(CCn2c(-c3ccc([N+](=O)[O-])cc3)cn3c4c(=O)n(C)c(=O)n(C)c4nc23)cc1OC,.,.,.
COc1ccc(C)c2sc(N(CCCn3ccnc3)C(=O)c3ccc(Cl)s3)nc12,.,.,.
COc1ccc(NC(=O)CC(c2ccco2)n2cccc2)c(OC)c1 (stereo unspecified),.,.,.
Cc1sc2ncnc(OCC(=O)c3cc(F)ccc3F)c2c1C,.,.,.
CCc1nc2ccc(C(=O)Nc3nc(-c4ccc5c(c4)CCN5C(=O)c4cccc(F)c4)c(C)s3)cc2nc1CC,.,.,.
O=C(CCCc1nnc2c(=O)n(-c3cccc(F)c3)ccn12)NCc1ccc(Cl)cc1,.,.,35
CCOC(=O)CSc1nnc(Cc2cc(=O)[nH]c(=O)[nH]2)n1-c1cccc(C)c1,.,.,.
Cc1nccc(-c2sc(C3CCN(C(=O)c4ccco4)CC3)nc2C)n1,.,.,.
SMILES,USP8 inh,USP30 block,USP17 inh
COc1ccc(-c2ccc3cc(C(=O)O)ccc3c2)cc1C12CC3CC(CC(C3)C1)C2,66,.,.
Cc1ccccc1Cn1cc(SCC(=O)Nc2ccc3c(c2)OCCO3)c2ccccc21,.,35.3,.
O=C(Cn1cnc(-c2noc(-c3cccc(F)c3)n2)c1)N1CCN(c2ccccc2)CC1,.,.,.
Cc1cc(=O)n2[nH]c(C(c3ccccc3)c3ccccc3)nc2n1,.,.,.
Cn1ccc(-c2cc(C(=O)NCc3ccccn3)c3ccccn23)n1,35.5,.,.
O=C(C1CN(Cc2ccccn2)Cc2ccnn2C1)N1CCOCC1 (stereo unspecified),.,.,.
Cc1ccc(-n2ncc(C(=O)NCc3cccc(Cl)c3)c2C2CCNCC2)cc1Cl,.,44,/
Cc1cccc(NC(=O)Cn2c(C)ncc(C(=O)NC3CC3)c2=O)c1,.,.,.
Cc1nnc(SCC(=O)Nc2ccc(Cl)c(Cl)c2)c2ccccc12,.,.,.
Cc1c(C)c2ccc(OCC(=O)N3CC[C@@]4(O)CCCC[C@H]4C3)cc2oc1=O,.,.,.
COc1c(C)c2c(c(O)c1C/C=C(\C)C(O)CC(=O)O)C(=O)OC2 (stereo unspecified),.,38,.
Cc1cc(NCC(=O)Nc2ccc(Cl)cc2)n2nc(-c3cccnc3)nc2n1,.,37.5,.
Cc1nc2cc(N3CC(C(=O)Nc4ccccc4C)CC3=O)ccc2o1 (stereo unspecified),.,.,.
COc1ccc(S(=O)(=O)c2nnn3c2nc(Nc2ccccc2)c2ccccc23)cc1,.,.,.
CCn1c(SCC(=O)N2CCCC2)nnc1-c1ccc2c(c1)OCCCO2,.,.,.
CCc1cc(=O)n(CC(=O)Nc2ccc(F)c(F)c2)c(N2CCOCC2)n1,.,.,.
N#Cc1c2n(c(=O)n(CC(=O)c3ccc(Cl)cc3)c1=O)CCC2,.,/,.
Cn1c(=O)/c(=C/c2ccccc2)[nH]c(=O)/c1=C/c1ccccc1,.,.,56
CNc1nc2c(c(=O)n1C)CN(C(=O)Nc1ccc(C(C)(C)C)cc1)CC2,.,.,.
CC(C)n1ncc2c(C(=O)NCCc3ccc(Cl)cc3)cc(C3CC3)nc21,.,.,.
Cc1ccccc1NC(=O)c1c(C)sc2c(=O)n(C(C)C)cnc12,.,.,31.9
COc1ccc(NC(=O)COc2ccc3ccc(=O)oc3c2)cc1,.,.,57
COc1cc2cc(CN(Cc3cccnc3)C(=O)Nc3ccc(Cl)cc3)c(=O)[nH]c2cc1OC,.,39.6,.
O=C(O)c1ccc2c(=O)n3c(nc2c1)/C(=C/c1ccc2c(c1)OCCO2)CC3,.,.,.
O=C(COC(=O)c1cc(Cl)c2c(c1)OCO2)Nc1ccc2[nH]c(=O)[nH]c2c1,.,.,57
SMILES,USP8 inh,USP30 block,USP17 inh
COc1ccc(C(=O)N2CCN(CC3CC4C=CC3C4)CC2)cc1 (stereo unspecified),.,.,.
Fc1ccc(Nc2nc(-c3ccccn3)nc3ccccc23)cc1,.,31,39
Cc1nc(-c2cncnc2C2CCCN(C(=O)Cc3ccccc3)C2)no1 (stereo unspecified),.,.,.
COc1cc(COc2ccc3c(C)c(CC(=O)N4CC[C@@]5(O)CCCC[C@H]5C4)c(=O)oc3c2C)cc(OC)c1OC,.,50,48
Cc1ccccc1CNC(=O)CCn1cnc2c(-c3ccccc3)noc2c1=O,37.9,42.9,.
O=C(Nc1cccc(F)c1)c1ccc2c(c1)ncn2CCN1CCCC1,.,.,.
C[C@]12C(=O)N(C3CCCC3)CC(=O)N1CC(c1ccc(Cl)cc1)c1c2[nH]c2ccccc12 (stereo partly specified),.,.,.
COCCn1c(=O)[nH]c2cc(-c3nc(-c4ccccc4)no3)ccc2c1=O,.,.,.
CC(C)N1CC[C@@H]2[C@H](C1)CN2S(=O)(=O)c1cccc(F)c1,.,.,.
CCc1ccccc1NC(=O)Cc1cccs1,.,.,.

# Screening results (PubChem BioAssay)
